Compounds with a hit are over-represented: about 2.8% of the library has one in this group of screens.
PI5P4Ka inh – qHTS for Inhibitors of phosphatidylinositol 5-phosphate 4-kinase (PI5P4K); Phosphatidylinositol 5-phosphate 4-kinase type-2 alpha (Homo sapiens), P48426; PI5P4Kalpha enzyme, ADP-Glo luminescence, 60 min; active compounds read low; max response, %; hit rate 1.2% among 330,000; AID 652105, 2013; active means max response of -50% or lower; inconclusive means between -30% and -50%; inactive means -30% or higher; further: value at the top dose of about 77 µM
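Single end-point luminescence (ADP-Glo) quantified ADP from PI5P4Kalpha turnover; ATP 5 microM final, 1 h at RT, 0.1% CHAPS and 0.28 mM EGTA in HEPES pH 7.4.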
POLH inh – qHTS for Inhibitors of Polymerase Eta. recombinant Pol eta, fluorescent DNA replication assay. Potency, µM (titrated, usually from 114 µM), hits mostly inhibitors. hit rate 1.2% among 390,000
Target sequence (Q9Y253 whole entry, looked up): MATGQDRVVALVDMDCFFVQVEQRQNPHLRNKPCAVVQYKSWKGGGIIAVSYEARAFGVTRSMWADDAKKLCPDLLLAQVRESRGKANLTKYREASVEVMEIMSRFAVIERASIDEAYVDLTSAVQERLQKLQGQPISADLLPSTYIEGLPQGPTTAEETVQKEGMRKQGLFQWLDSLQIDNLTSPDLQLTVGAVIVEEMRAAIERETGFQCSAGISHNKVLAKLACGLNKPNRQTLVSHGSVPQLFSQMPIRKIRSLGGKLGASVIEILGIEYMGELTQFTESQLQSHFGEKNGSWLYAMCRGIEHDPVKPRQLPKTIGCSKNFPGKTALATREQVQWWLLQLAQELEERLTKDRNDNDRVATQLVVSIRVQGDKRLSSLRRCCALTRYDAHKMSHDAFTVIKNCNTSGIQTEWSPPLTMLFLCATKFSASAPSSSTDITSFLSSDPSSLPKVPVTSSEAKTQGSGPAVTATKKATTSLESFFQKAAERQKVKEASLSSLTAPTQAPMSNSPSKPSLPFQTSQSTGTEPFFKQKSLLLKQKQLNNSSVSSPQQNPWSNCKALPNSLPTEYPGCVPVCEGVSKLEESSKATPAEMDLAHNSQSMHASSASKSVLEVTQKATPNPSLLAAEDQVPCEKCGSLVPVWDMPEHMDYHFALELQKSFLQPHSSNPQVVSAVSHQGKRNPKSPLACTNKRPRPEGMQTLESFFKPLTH
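Fluorescent replication assay: 50 nM final substrate added after a 15 min room-temperature compound preincubation with 10 nM enzyme. Signal taken at 0 min and again at 10 min.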
Pol iota inh – qHTS for Inhibitors of Polymerase Iota. hit rate 1% among 390,000. DNA polymerase iota (Homo sapiens), Q9UNA4. Potency, µM (top dose mostly 115 µM), actives largely listed as inhibitors. Pol iota fluorescent replication assay, 10 min
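Fluorescent replication assay read twice, at 0 min and 10 min after adding 50 nM (final) substrate. Enzyme (10 nM) and compounds were first incubated 15 min at room temperature; enzyme-free buffer wells were negative controls.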
Pol beta inh – qHTS Assay for Inhibitors of DNA Polymerase Beta; P06746; Pol beta primer extension/strand displacement, fluorescence kinetic; Potency, µM (titrated, usually from 114 µM), actives largely listed as inhibitors; hit rate 1.3% among 340,000
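Preincubation: enzyme (10 nM) with compound, 15 min, RT. Reaction: substrate added to 50 nM final. Reads: 0 and 10 min. Analysis: normalized, Hill fit.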
FEN1 inh – qHTS Assay for the Inhibitors of Human Flap endonuclease 1 (FEN1); Recombinant FEN1 flap cleavage, fluorescence, 15 min; hit rate 0.35% among 390,000; AID 588795, 2011; P39748; Potency, µM (series often up to 114 µM), hits mostly inhibitors; further: nearly all actives have a fitted effect of over 65% in size
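In this screen, 50 nM flap DNA substrate was added to 10 nM FEN1 pretreated with compound for 15 min at room temperature; cleavage was followed with reads at 0 and 15 min, and Hill fitting gave concentration–response parameters.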
Pol kappa inh – qHTS for Inhibitors of Polymerase Kappa; hit rate 0.53% among 400,000; DNA polymerase kappa (Homo sapiens), Q9UBT6; AID 588579, 2011; Potency, µM (titrated, usually from 107 µM), actives largely listed as inhibitors; purified Pol kappa, fluorescent DNA synthesis assay, 10 min
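Here, compound and 10 nM enzyme are combined for 15 min at room temperature; adding 50 nM substrate (final) starts DNA synthesis, tracked by fluorescence at 0 and 10 min against buffer-only wells.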
ADP-Glo interf – qHTS for Inhibitors of PI5P4K: ADP-Glo counter assay; shares compounds with PI5P4Ka inh; ADP-Glo detection counter-screen, luciferase luminescence, no enzyme; Potency, µM (titrated, usually from 76.9 µM), usual class: inhibitors; 1,100 tested, under 10 active
Of the large screens only hits and unclear results are named; the others gave an inactive call (follow-up assays come after a bar, where shown). Unless noted, the call rests on the fitted dose curve; in most records, active means well fitted curve in the direction sought with a large enough effect; inconclusive means small, poorly fitted or top-dose-only effect, or another doubt; inactive means no such curve, though single readings can be large; an effect the other way counts as inactive or inconclusive.

O=C(Nc1ccccc1-c1ccccc1)C1CCC1	none
COc1ccc(CCNC(=O)CNCC(c2ccccc2)N(C)C)cc1OC (stereo unspecified)	none | ADP-Glo interf inactive
Cc1[nH]c(C)c(S(=O)(=O)NCCc2ccc(S(N)(=O)=O)cc2)c1C(=O)N1CCCC1	none
Clc1ccc(-c2nnc(-c3ccco3)nc2N2CCCCC2)cc1	PI5P4Ka inh -67, POLH inh inconclusive, Pol beta inh 40µM | ADP-Glo interf inactive
COC(=O)c1cccc(-n2c(C)cc(C=O)c2C)c1	none
CSc1nsc(SCC(=O)Nc2ccc(F)cc2)n1	none
CCC(CC)Nc1ccc(C(CC(N)=O)NC(=O)Cc2cccc3ccccc23)cc1[N+](=O)[O-] (stereo unspecified)	none
CN(C)C(=O)c1ccc(NC(=O)COC(=O)C2=COCCO2)cc1	PI5P4Ka inh inconclusive, Pol iota inh inconclusive (no result: Pol beta inh) | ADP-Glo interf inactive
Cc1ccc(NC(=O)CCCn2c3ccccc3c(=O)c3cc(C)ccc32)c(Br)c1	Pol beta inh inconclusive (no result: PI5P4Ka inh)
CC(NC(=O)c1ccnn1C)C1CCCO1 (stereo unspecified)	PI5P4Ka inh inconclusive | ADP-Glo interf inactive
Clc1cccc(Cl)c1CNc1ccc(N2CCCC2)cc1	PI5P4Ka inh -51 | ADP-Glo interf inactive
CCOc1ccc(OCc2ccc(C(=O)N3CCOCC3)cc2)cc1	PI5P4Ka inh -54 | ADP-Glo interf inactive
COCCn1c(SCC(=O)Nc2cccc(S(N)(=O)=O)c2)nc2cc(Cl)ccc2c1=O	PI5P4Ka inh -63 | ADP-Glo interf inactive
C=CCn1c(SCC(N)=O)nc2scc(-c3ccc(C)o3)c2c1=O	none
COc1ccc(NC(=O)CSc2nc(-c3ccco3)nc3cc(=O)[nH]n23)cc1Cl	PI5P4Ka inh -56, POLH inh inconclusive, Pol iota inh 79µM | ADP-Glo interf inactive
Nc1cc(N)nc(SCC(=O)N2CCCCC2)n1	none
COc1ccc(NC(=O)c2cc3ccccc3cc2OC)cc1	Pol iota inh inconclusive, Pol kappa inh inconclusive
Cc1ccc(Nc2nc(C)c3c(n2)CC(C)CC3=O)c(C)c1 (stereo unspecified)	none | ADP-Glo interf inactive
CC(CCc1ccccc1)NC(=O)Cn1ncc2c3ccccc3n(Cc3ccccc3)c2c1=O (stereo unspecified)	none (no result: PI5P4Ka inh)
COC(=O)c1ccc(/C=N/NC(=O)c2ccc3nc[nH]c3c2)cc1	none
Cc1nc(-c2cccc(C(F)(F)F)c2)sc1C(=O)O	PI5P4Ka inh -50 | ADP-Glo interf inactive
CCCOc1ccc(F)cc1-c1cc(C(=O)Nc2ccc(OC)cc2C)[nH]n1	none (no result: POLH inh, Pol iota inh, Pol beta inh, FEN1 inh, Pol kappa inh)
CC(=O)Cn1nnc2sc(-c3ccccc3)cc2c1=O	PI5P4Ka inh -54, POLH inh inconclusive, Pol beta inh inconclusive | ADP-Glo interf inactive
N#Cc1cc(-c2ccccc2)nn1-c1ccccc1	PI5P4Ka inh -80, Pol iota inh inconclusive | ADP-Glo interf inactive
COc1cc(C(=O)NC2CCN(C)CC2)ccc1Nc1ncc2c(n1)N(C1CCCC1)CCC(=O)N2C(C)C	Pol iota inh inconclusive (no result: Pol beta inh)
COc1n[nH]c(C(=O)Nc2nc3ccccc3s2)c1[N+](=O)[O-]	PI5P4Ka inh -54, POLH inh inconclusive, Pol iota inh inconclusive | ADP-Glo interf inactive
COc1ccc(C(CNC(=O)C(CC(C)C)NS(=O)(=O)c2ccc(C)cc2)N2CCOCC2)cc1 (stereo unspecified)	none (no result: Pol beta inh)
Cc1nnc(NC(=O)CSc2nnc3c(n2)[nH]c2ccccc23)s1	none (no result: PI5P4Ka inh)
CCCCc1nnc(NC(=O)C(C)Sc2nc(O)c(Cc3ccccc3)c(=O)[nH]2)s1 (stereo unspecified)	none
COc1n[nH]c(C(=O)NCc2ccccc2)c1[N+](=O)[O-]	none
CCOc1ccc(CC(=O)Nc2sc(Cc3ccccc3)c(C)c2C(N)=O)cc1OCC	PI5P4Ka inh -53 | ADP-Glo interf inactive
CC(=O)Oc1cccc(N2C(=O)c3cccc4c([N+](=O)[O-])ccc(c34)C2=O)c1	none
Cc1ccc(N(C(=O)CNC(=O)c2ccco2)C(C(=O)NC2CCCC2)c2cccnc2)c(C)c1 (stereo unspecified)	PI5P4Ka inh -58 | ADP-Glo interf inactive
CCOCCCNC(=O)c1ccc(Cn2c(=S)[nH]c3c([nH]c4ccc(OC)cc43)c2=O)cc1	none
CC(=O)Nc1ccc2nc(CN3CCN(CC=C(C)C)C(CCO)C3)ccc2c1 (stereo unspecified)	none
CN(C)c1ccc(/C=N/N=C2/NC(=O)/C(=C/c3ccc([N+](=O)[O-])cc3)S2)cc1	POLH inh inconclusive
CN(Cc1ccccc1)C(=O)C1CCN(S(=O)(=O)c2cc([N+](=O)[O-])ccc2Cl)CC1	Pol iota inh inconclusive
COc1ccc(NC(=O)CCc2nnc3ccc(NCc4ccco4)nn23)cc1OC	POLH inh inconclusive, Pol iota inh inconclusive
CCC(C)C(NC(=O)C1CCC(C)CC1)C(=O)NCc1ccccn1 (stereo unspecified)	none
O=c1[nH]c(CN2CCN(c3ccccc3Cl)CC2)nc2ccsc12	none
NC(=O)c1ccsc1NC(=O)COC(=O)c1cnccn1	PI5P4Ka inh -63, POLH inh inconclusive, Pol iota inh 79µM, Pol kappa inh inconclusive (no result: Pol beta inh) | ADP-Glo interf inactive
CCN(CC(=O)NCc1cccs1)C(=O)c1ccc(S(=O)(=O)Nc2ccccc2Cl)cc1	none (no result: Pol beta inh)
C[N+]1(CC(=O)c2ccc(Cl)cc2)CCOCC1	Pol iota inh inconclusive, Pol kappa inh inconclusive (no result: PI5P4Ka inh, POLH inh, Pol beta inh)
Cc1nc(CS(=O)(=O)c2ccccc2)cc(N2CCOCC2)n1	PI5P4Ka inh -57 | ADP-Glo interf inactive
O=C(NN=C1c2ccccc2-c2ccccc21)c1ccccc1	Pol beta inh inconclusive
O=C(Nc1nnc(SCc2ccc(Cl)cc2)s1)c1ccco1	PI5P4Ka inh -57, Pol iota inh inconclusive | ADP-Glo interf inactive
COc1ccc(C2CC(=O)NC(NC(=O)c3ccc(Br)cc3)=N2)c(OC)c1OC (stereo unspecified)	none (no result: PI5P4Ka inh)
COc1ccc(C(=O)N/C(=C\c2ccc(OC)c(OC)c2)C(=O)N2CCCCC2)cc1	none
Cc1oc2ccc(OCc3c(F)cccc3Cl)cc2c1C(=O)O	PI5P4Ka inh -55 | ADP-Glo interf inactive
